Outcome and AC50 data for six compounds are collected here from PubChem BioAssay (EPA / NIEHS).

Results filed as inconclusive are left out. Active and inactive are the calls of the source. Rule for the calls, unless noted: active = hit-call score of the fitted dose curve at least 0.9, where 1 is the maximum; inactive = score below 0.9.

Assay [1] has as its target Peroxisome proliferator-activated receptor gamma (Homo sapiens) (UniProt P37231). The experiment in a line: OT_PPARg_PPARgSRC1_0480: Odyssey Thera (OT) 8-hour Protein-Complementation Assay for Peroxisome Proliferator-activated Receptor Gamma / SRC-1 Co-activator (AID 2283387; active = hit-call score of the fitted dose curve at least 0.9, where 1 is the maximum;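 note: nuclear to cytoplasmic split Venus YFP fluorescence ratio reporting PPARg SRC-1 interaction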). A digest of the protocol: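 Read-out: 488 nm N/C fluorescence ratio from complemented Venus YFP fragments, ≥350 cells per image, gain-of-signal fitted against DMSO baseline. Fusions of PPARg/SRC-1 with IFP1/IFP2 expressed transiently in HEK293T; compounds applied 8 h.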

For assay [2] the target is unchanged. The experiment in a line: OT_PPARg_PPARgSRC1_1440: Odyssey Thera (OT) 24-hour Protein-Complementation Assay for Peroxisome Proliferator-activated Receptor Gamma/ SRC-1 Co-activator (AID 2283388; active = hit-call score of the fitted dose curve at least 0.9, where 1 is the maximum;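 note: nuclear to cytoplasmic ratio of reconstituted Venus YFP fluorescence in fixed imaged cells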). A digest of the protocol:
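Cells carrying the PPARg/SRC-1 fragment-complementation reporter receive compound for 24 hours, are fixed and counterstained with Draq5, then imaged. Increased nuclear relative to cytoplasmic YFP fluorescence above DMSO baseline indicates binding activity.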

Assay [3] in a line: CEETOX_H295R_11DCORT: CeeTox H295R High-throughput Steroidogenesis Assay for 11-Deoxycortisol (11DCORT) (AID 2283432).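 For AC50: 11-deoxycortisol secreted into the medium measured by LC-MS/MS.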 Conditions: actives raise or lower the signal. A digest of the protocol:
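H295R cells; 10 uM forskolin prestim 48 h; compound in 0.1% DMSO 48 h; media extracted with MTBE; 11-deoxycortisol by LC-MS/MS, 7-point standard curve; gain/loss vs DMSO baseline; viability by MTT in same wells.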

Assay [4] in a line: CEETOX_H295R_OHPREG: CeeTox H295R High-throughput Steroidogenesis Assay for OH-Pregnenolone (OHPREG) (AID 2283434). The settings on record: actives raise or lower the signal. A digest of the protocol:
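H295R cells pre-stimulated 48 h with 10 uM forskolin, then exposed 48 h to chemical in 0.1% DMSO. 17alpha-hydroxypregnenolone in medium quantified by MTBE extraction and HPLC-MS/MS; bidirectional fit versus DMSO, viability checked by MTT.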

The nature of assay [5]: CEETOX_H295R_ANDR: CeeTox H295R High-throughput Steroidogenesis Assay for Androstenedione (ANDR) (AID 2283436). Conditions: actives raise or lower the signal. A digest of the protocol:
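H295R cells, following OECD 456 with minor changes, exposed to chemicals for 48 h. Androstenedione in the medium was quantified by HPLC-MS/MS after MTBE extraction. Fitting was bidirectional versus DMSO; chemicals were diluted until MTT viability was ≥70%.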

The nature of assay [6]: CEETOX_H295R_CORTIC: CeeTox H295R High-throughput Steroidogenesis Assay for Corticosterone (CORTIC) (AID 2283437).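 For AC50: human H295R adrenal cells prestimulated with forskolin before chemical exposure.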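 Note: corticosterone secreted into medium quantified by mass spectrometry.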 The settings on record: actives raise or lower the signal. A digest of the protocol:
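H295R adrenal cells prestimulated 48 hours with 10 uM forskolin, then exposed 48 hours to chemical in 0.1% DMSO. Corticosterone in medium measured by HPLC-MS/MS after MTBE extraction; MTT viability in the same wells; bidirectional fit versus DMSO.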

The nature of assay [7]: CEETOX_H295R_CORTISOL: CeeTox H295R High-throughput Steroidogenesis Assay for Cortisol (AID 2283438).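 Note: cortisol secreted into medium quantified by LC-MS/MS.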 The settings on record: actives raise or lower the signal. A digest of the protocol: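 Human adrenocortical H295R cells (passage ≤10) received test chemicals for 48 h after forskolin priming. Secreted cortisol was measured by LC-MS/MS.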
The nature of assay [8]: CEETOX_H295R_DOC: CeeTox H295R High-throughput Steroidogenesis Assay for DOC (AID 2283439). The settings on record: actives raise or lower the signal. In outline:
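Secreted DOC was quantified from H295R media by HPLC-MS/MS after 48 h chemical exposure following 48 h forskolin (10 uM) prestimulation. Values were fitted in both directions relative to DMSO, the negative control and baseline.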

A short description of assay [9]: CEETOX_H295R_PROG: CeeTox H295R High-throughput Steroidogenesis Assay for Progesterone (PROG) (AID 2283442).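 For AC50: human H295R adrenal cells primed with 10 µM forskolin before dosing.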 Conditions: actives raise or lower the signal. In outline:
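Measured analyte is progesterone secreted by H295R cells at 48 h of chemical treatment, following 10 uM forskolin priming. Quantitation used HPLC-MS/MS against a 7-point standard curve; cytotoxicity was checked by MTT absorbance.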

Read-out in assay [10]: Tumor necrosis factor receptor superfamily member 6 (Homo sapiens) (UniProt P25445)
The assay can be described thus: LTEA_HepaRG_FAS: Life Technologies and Expression Analysis (LTEA) Assay for Fas cell surface death receptor (FAS) using HepaRG (AID 2283447). The settings on record: mRNA level, 48 h; actives raise or lower the signal. A digest of the protocol: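 Differentiated HepaRG cells in serum-free induction medium were exposed 48 h to 8 half-log concentrations up to 100 uM in 0.5% DMSO, in duplicate. FAS mRNA was measured by qRT-PCR normalised to ACTB, GAPDH and POLR2A; bidirectional fit versus DMSO.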

Read-out in assay [11]: Fatty acid synthase (Homo sapiens) (UniProt P49327)
The assay can be described thus: LTEA_HepaRG_FASN: Life Technologies and Expression Analysis (LTEA) Assay for Fatty Acid Synthase (FASN) using HepaRG (AID 2283448).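 For AC50: differentiated human HepaRG liver cells in serum-free induction medium.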 Conditions: mRNA level, 48 h; actives raise or lower the signal. In outline: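 Transcript-level assay: HepaRG liver cells are treated for 48 h across an eight-point range topping at 100 uM, and FASN mRNA, normalized to three housekeeping genes, is compared with DMSO controls in both directions.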

Read-out in assay [12]: Cyclin D1 (CCND1), CCND1 (gene 595)
The experiment in a line: LTEA_HepaRG_CCND1: Life Technologies and Expression Analysis (LTEA) Assay for Cyclin D1 (CCND1) using HepaRG (AID 2283451).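 For AC50: differentiated human HepaRG liver cells in serum-free induction medium; TaqMan qRT-PCR transcript level normalised to ACTB GAPDH and POLR2A housekeeping genes.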 The settings on record: mRNA level, 48 h; actives raise or lower the signal. In outline:
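Expression change is measured by qRT-PCR in HepaRG cells after 48 h treatment across eight concentrations topping at 100 uM, with duplicate wells and DMSO (0.5%) serving as baseline for bidirectional fitting.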

Read-out in assay [13]: catalase (CAT), CAT (gene 847)
The experiment in a line: LTEA_HepaRG_CAT: Life Technologies and Expression Analysis (LTEA) Assay for catalase (CAT) using HepaRG (AID 2283452). Conditions: mRNA level, 48 h; actives raise or lower the signal. In outline: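 HepaRG cells in serum-free induction medium, 0.5% DMSO vehicle, exposed 48 h in duplicate over 8 half-log concentrations from 100 uM. CAT mRNA measured by qRT-PCR, normalized to ACTB, GAPDH, POLR2A; bidirectional fit versus DMSO.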

Read-out in assay [14]: flavin-containing dimethylaniline monooxygenases 3 (FMO3), FMO3 (gene 2328)
The experiment in a line: LTEA_HepaRG_FMO3: Life Technologies and Expression Analysis (LTEA) Assay for flavin-containing dimethylaniline monooxygenases 3 (FMO3) using HepaRG (AID 2283453).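 For AC50: differentiated human HepaRG liver cells in serum-free induction medium; FMO3 transcript by TaqMan qRT-PCR normalized to ACTB GAPDH and POLR2A.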 Conditions: mRNA level, 48 h; actives raise or lower the signal. In outline: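 HepaRG, 48 h exposure, 8-pt half-log series from 100 uM, 0.5% DMSO vehicle, duplicates; FMO3 transcript by Fluidigm TaqMan qRT-PCR, housekeeping-normalized; gain/loss fit vs DMSO.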

Read-out in assay [15]: Cytochrome P450 (CYP1A1), CYP1A1 (gene 1543)
The experiment in a line: LTEA_HepaRG_CYP1A1: Life Technologies and Expression Analysis (LTEA) Assay for Cytochrome P450 (CYP1A1) using HepaRG (AID 2283454). The settings on record: mRNA level, 48 h; actives raise or lower the signal. A digest of the protocol: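 Using HepaRG cultures with 0.5% DMSO as vehicle, eight-concentration exposures (max 100 uM) lasted 48 h. Transcript levels were measured by TaqMan qRT-PCR and normalized to ACTB, GAPDH and POLR2A.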

Read-out in assay [16]: CFLAR gene, CFLAR (gene 8837)
The experiment in a line: LTEA_HepaRG_CFLAR: Life Technologies and Expression Analysis (LTEA) Assay for CFLAR gene using HepaRG (AID 2283455). Conditions: mRNA level, 48 h; actives raise or lower the signal. A digest of the protocol:
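Differentiated HepaRG cells in serum-free induction medium were exposed 48 h in duplicate to eight half-log concentrations up to 100 uM in 0.5% DMSO; mRNA measured by TaqMan qRT-PCR, normalized to ACTB, GAPDH, POLR2A; bidirectional fitting versus DMSO.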

Read-out in assay [17]: Forkhead box O1 (FOXO1), FOXO1 (gene 2308)
The experiment in a line: LTEA_HepaRG_FOXO1: Life Technologies and Expression Analysis (LTEA) Assay for Forkhead box O1 (FOXO1) using HepaRG (AID 2283456). Conditions: mRNA level, 48 h; actives raise or lower the signal. In outline:
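Differentiated HepaRG cells, in serum-free induction medium with 0.5% DMSO, exposed 48 h in duplicate to 8-point half-log series from 100 uM. FOXO1 mRNA measured by TaqMan qRT-PCR, normalized to ACTB, GAPDH, POLR2A; bidirectional fit versus DMSO.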

Assay [18] in a line: CEETOX_H295R_TESTO: CeeTox H295R High-throughput Steroidogenesis Assay for Testosterone (TESTO) (AID 2283457). Conditions: actives raise or lower the signal. In outline:
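Steroidogenesis in H295R cells following OECD 456 with minor changes; 48 h exposure. Medium testosterone by HPLC-MS/MS, DMSO as baseline, with MTT viability run in parallel.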

Chain of Peroxisome proliferator-activated receptor gamma (Homo sapiens) (P37231 whole entry, looked up, the tested form may be a part): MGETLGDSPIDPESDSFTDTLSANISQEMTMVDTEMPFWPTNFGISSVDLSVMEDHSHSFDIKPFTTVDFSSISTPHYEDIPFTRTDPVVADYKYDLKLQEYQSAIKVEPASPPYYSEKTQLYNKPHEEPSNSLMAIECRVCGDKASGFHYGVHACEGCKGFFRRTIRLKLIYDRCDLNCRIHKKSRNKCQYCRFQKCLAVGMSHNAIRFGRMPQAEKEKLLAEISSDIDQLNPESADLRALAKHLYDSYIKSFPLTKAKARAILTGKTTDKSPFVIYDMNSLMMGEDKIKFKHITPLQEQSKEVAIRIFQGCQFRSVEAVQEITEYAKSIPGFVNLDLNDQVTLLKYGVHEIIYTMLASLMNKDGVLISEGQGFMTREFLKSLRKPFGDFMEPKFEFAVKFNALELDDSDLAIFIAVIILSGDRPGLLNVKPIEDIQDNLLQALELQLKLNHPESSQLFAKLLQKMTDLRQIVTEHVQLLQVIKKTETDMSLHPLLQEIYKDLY
Chain of Fatty acid synthase (Homo sapiens) (P49327 whole entry, looked up): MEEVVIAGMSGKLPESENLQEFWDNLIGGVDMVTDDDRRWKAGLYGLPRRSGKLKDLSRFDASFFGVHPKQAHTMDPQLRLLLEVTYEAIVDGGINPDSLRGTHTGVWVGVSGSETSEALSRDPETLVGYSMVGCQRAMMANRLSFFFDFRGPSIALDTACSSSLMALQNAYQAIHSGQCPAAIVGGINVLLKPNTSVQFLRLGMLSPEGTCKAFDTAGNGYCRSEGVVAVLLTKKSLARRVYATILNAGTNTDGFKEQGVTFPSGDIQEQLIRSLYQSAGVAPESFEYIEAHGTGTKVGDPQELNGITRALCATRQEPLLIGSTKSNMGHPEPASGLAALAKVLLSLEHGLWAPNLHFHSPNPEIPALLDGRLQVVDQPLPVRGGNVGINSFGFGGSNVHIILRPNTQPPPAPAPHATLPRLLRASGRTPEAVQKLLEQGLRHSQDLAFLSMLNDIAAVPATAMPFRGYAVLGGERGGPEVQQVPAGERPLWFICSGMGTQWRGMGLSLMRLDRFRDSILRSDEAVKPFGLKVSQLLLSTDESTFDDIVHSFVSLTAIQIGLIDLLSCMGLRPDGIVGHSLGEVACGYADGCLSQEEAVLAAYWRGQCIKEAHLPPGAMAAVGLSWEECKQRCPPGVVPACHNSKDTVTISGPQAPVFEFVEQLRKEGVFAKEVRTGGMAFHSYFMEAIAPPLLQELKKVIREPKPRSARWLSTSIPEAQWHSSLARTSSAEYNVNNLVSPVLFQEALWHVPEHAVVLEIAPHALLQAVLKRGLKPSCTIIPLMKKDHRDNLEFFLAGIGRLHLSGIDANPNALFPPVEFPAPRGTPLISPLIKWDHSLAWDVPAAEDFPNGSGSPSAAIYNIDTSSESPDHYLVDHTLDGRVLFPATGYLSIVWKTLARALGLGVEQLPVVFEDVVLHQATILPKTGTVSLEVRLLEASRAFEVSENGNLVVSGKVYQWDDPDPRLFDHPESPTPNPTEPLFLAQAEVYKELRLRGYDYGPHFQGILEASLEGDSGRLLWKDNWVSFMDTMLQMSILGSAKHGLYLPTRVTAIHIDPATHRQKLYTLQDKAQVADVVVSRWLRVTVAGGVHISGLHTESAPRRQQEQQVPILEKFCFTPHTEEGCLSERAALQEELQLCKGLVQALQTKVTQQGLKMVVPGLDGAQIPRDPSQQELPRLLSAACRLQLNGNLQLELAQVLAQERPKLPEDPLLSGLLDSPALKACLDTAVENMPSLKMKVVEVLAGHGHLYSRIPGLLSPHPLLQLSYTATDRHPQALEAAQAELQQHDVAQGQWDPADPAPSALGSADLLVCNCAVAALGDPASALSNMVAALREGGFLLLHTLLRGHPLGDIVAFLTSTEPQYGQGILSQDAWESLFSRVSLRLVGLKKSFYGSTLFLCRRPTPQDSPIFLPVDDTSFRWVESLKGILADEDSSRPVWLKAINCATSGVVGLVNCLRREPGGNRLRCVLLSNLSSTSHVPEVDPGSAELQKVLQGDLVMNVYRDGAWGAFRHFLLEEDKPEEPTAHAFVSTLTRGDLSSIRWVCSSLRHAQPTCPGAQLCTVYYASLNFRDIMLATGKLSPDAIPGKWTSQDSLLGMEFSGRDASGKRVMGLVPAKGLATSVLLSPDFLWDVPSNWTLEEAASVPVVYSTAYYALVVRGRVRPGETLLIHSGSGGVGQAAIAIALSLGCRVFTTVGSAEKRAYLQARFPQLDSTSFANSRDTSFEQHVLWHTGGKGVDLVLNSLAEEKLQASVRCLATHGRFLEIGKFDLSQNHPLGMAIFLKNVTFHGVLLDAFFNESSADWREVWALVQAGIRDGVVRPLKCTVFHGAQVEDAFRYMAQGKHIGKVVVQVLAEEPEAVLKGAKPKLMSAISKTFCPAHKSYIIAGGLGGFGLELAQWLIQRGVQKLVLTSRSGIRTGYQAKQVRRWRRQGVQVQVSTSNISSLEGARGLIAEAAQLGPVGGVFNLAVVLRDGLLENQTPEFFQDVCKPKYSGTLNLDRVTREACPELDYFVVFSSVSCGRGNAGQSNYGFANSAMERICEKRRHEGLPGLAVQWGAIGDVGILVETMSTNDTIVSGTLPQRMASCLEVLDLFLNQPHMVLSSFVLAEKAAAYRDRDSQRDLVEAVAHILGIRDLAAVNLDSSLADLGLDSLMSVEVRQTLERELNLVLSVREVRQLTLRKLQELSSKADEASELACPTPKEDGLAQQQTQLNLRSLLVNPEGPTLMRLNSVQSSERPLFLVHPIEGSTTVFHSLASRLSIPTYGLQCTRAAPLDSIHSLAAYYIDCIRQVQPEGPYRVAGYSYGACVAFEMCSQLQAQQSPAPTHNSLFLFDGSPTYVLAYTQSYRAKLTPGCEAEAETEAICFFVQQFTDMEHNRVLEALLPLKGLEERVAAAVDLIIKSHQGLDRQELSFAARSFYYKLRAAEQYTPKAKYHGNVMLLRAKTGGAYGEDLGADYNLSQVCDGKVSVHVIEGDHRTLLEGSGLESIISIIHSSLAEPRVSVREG

Turning to `CC1=C(C(=O)Nc2ccccc2)SCCO1`, the compound was classed as inactive in [1], in [2], in [3], in assay [4], in assay [5] and in [6]. In addition, the result in [7], in [8], in assay [9], in [10], in assay [17] and in [18] was inactive. The AC50 in [11] was 30.8 µM (active); in [12], 50 µM (active); in [13], 12.8 µM (active); in assay [14], 50 µM (active); in assay [15], 89.9 µM (active); in [16], 50 µM (active).

With `CCCCNC(=O)n1c(NC(=O)OC)nc2ccccc21`, the outcome in assay [1], in assay [2], in assay [3], in assay [4], in assay [5] and in assay [6] was inactive. In addition, the outcome in [7], in assay [8], in assay [9], in assay [10], in assay [11] and in [12] was inactive. In addition, the outcome in assay [13], in assay [14], in assay [16], in assay [17] and in [18] was inactive. In [15], the concentration at half-maximal activity (AC50) is 26.1 µM (active).

In the case of `CCCC1COC(Cn2cncn2)(c2ccc(Cl)cc2Cl)O1` (stereo not given), the compound was classed as inactive in assay [1], in assay [2], in assay [3], in assay [4], in [5] and in [8]. Also, the call in [9] and in assay [18] was inactive. Moreover, the AC50 in assay [6] is 0.357 µM (active); in [7], 0.323 µM (active); in assay [10], 72 µM (active); in assay [11] it was 83.3 µM (active); in assay [12], 90.2 µM (active); in assay [13], 37.2 µM (active). In addition, the AC50 in assay [14] is 34.6 µM (active); in assay [15], 40 µM (active); in assay [16], 77.7 µM (active); in assay [17], 76.1 µM (active).

`C=CC1(C)OC(=O)N(c2cc(Cl)cc(Cl)c2)C1=O` (stereo not given): the call in [1], in assay [2], in [4], in [6], in assay [7] and in assay [10] was inactive. Besides, the call in assay [11], in assay [12], in assay [13], in assay [14], in assay [16] and in assay [17] was inactive. Moreover, the concentration at half-maximal activity (AC50) was 25.6 µM (active) in assay [3], 11.3 µM (active) in [8], 17.5 µM (active) in [9] and 24.6 µM (active) in [15].

For `COP(N)(=O)SC` (stereo not given), the outcome in [1], in [2], in assay [10], in assay [11], in [12] and in [13] was inactive. Also, the compound was classed as inactive in assay [14], in assay [15], in assay [16] and in [17].

As for `CCCCNC(=O)OCC#CI`, the compound was classed as inactive in assay [1], in [2], in [11], in [12], in assay [13] and in assay [16]. Also, the compound was called inactive in [17]. The AC50 in [10] is 0.00316 µM (active); in assay [14] it was 50 µM (active); in assay [15] it was 50 µM (active).

As a reminder, the AC50 is the midpoint of the concentration-response curve, whichever way the signal moves.
